Assay outcomes (PubChem BioAssay)
MARV entry inh = blocks Marburg virus binding to or entry into cells. Marburg virus pseudotyped entry inhibition, cell reporter. Potency, µM (doses to about 37.8 µM), without a hit: top-dose activity change, negative = inhibition, most hits filed as inhibitors. 300,000 tested, 1.8% active; calls by dose curve; tested in HEK293 cells; further: potency means the concentration at half of the fitted maximal effect
FMDV inh = antivirals against foot and mouth disease virus; FMDV antiviral cell-based qHTS; Potency, µM (doses to about 57.9 µM), for the others: top-dose activity change, negative = inhibition, usual class: inhibitors; 410,000 tested, 1.2% active; calls by dose curve; tested in HEK293T cells; further: read-out not given here; potency means the concentration at half of the fitted maximal effect; nearly all actives have a fitted effect of over 45% in size
HCMV antiviral = blocks human cytomegalovirus replication; HFF cells, HCMV-luciferase reporter, 72 h; active compounds read low; activity change, negative = inhibition, % at 57.5 µM; 410,000 tested, 4.5% active; AID 1259415; in the data active means activity change below about -60%; inconclusive means no clear call, values can overlap the other calls; inactive means above about -39%
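Two compound doses tested in HFFs infected with HCMV-luciferase, MOI 1 PFU/cell, 72 h at 37C. Lysate luminescence read with OneGlo; data normalized against buffer-only and 10uM Salinomycin inhibitor controls.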
Lassa entry inh = Lassa virus entry inhibition | Potency, µM (top dose mostly 37.9 µM), for the others: top-dose activity change, negative = inhibition, most hits filed as inhibitors | 300,000 tested, 1.2% active | Lassa virus pseudotype entry inhibition, cell reporter; calls by dose curve; tested in HEK293 cells; further: potency means the concentration at half of the fitted maximal effect; nearly all actives have a fitted effect of over 50% in size
An asterisk follows results filed as active; ? = inconclusive; / = no result shown; ! = repeats disagree; [ ] = remark or other dose. Compounds with a hit are over-represented: about 6.2% of the library has one in this group of screens. On the % scale 0 is the no-effect control and ±100 the full control effect.

SMILES | MARV entry inh | FMDV inh | HCMV antiviral | Lassa entry inh
Cc1c(C(=O)OCCOc2ccccc2)[nH]c2c1C(=O)CC(c1ccccc1)C2 (stereo not given) | ? | -18.8% | -36.7 | -23.3%[46.1 µM]
Cc1ccc(-n2ncc(C(=O)N3CCN(c4cccc(C)c4C)CC3)c2C2CCNCC2)c(C)c1 | / | -10.0% | -27.8 | -22.1%[46.1 µM]
CC(C)Oc1ccccc1Oc1ccc2c(-c3ccccn3)noc2n1 | / | / | -4.9 | /
Cc1cc(F)ccc1NC(=O)Cn1cc(S(=O)(=O)NC(C)C)c(S(=O)(=O)NC(C)C)c1 | / | 6.5% | 12.5 | 28.1%[46.1 µM]
Cc1ccc(-c2nnc(NCc3nc4ccccc4[nH]3)c3ccccc23)cc1S(=O)(=O)N(C)C | ? | ? | -31.8 | 17.8µM*
COc1ccc(/C=C2\Cc3ccccc3C2=O)cc1OC | / | 43.4% | ? | /
COc1ccc(OC)c(C(=O)CCCC(=O)c2cc(OC)ccc2OC)c1 | / | -2.2% | -61.5* | /
CCn1c(SCc2nc3ccccc3[nH]2)nnc1-c1ccc(OC)cc1 | -11.3% | ? | -73.0* | -2.6%
O=c1[nH]nc(Sc2ncnc3sccc23)n1CCc1ccccc1 | ? | ? | -95.3* | ?
Cc1cc(C(=O)COC(=O)c2ccc(N)c([N+](=O)[O-])c2)c(C)n1-c1ccc2c(c1)OCO2 | -28.8% | -23.1% | -73.5* | -5.3%
C[C@@H]1CC=C[C@H]2[C@H]1C(=O)N(Cc1ccccc1)[C@H]2c1ccc(C(F)(F)F)cc1 | / | ? | -26.0 | /
COc1ccccc1N1CCN(C(c2cc3ccc(C)cc3[nH]c2=O)c2nnnn2C2CCCC2)CC1 (stereo not given) | 13µM* | 3.0% | 7.4 | -8.8%
Cc1ccc(C)n1-c1nnc(N2CCCC(C(=O)NCc3cccc(Cl)c3)C2)s1 (stereo not given) | ? | ? | -8.0 | -9.6%[46.1 µM]
Fc1ccc(NN2CCOCC2)cc1-c1noc2ccccc12 | / | / | -5.3 | /
Cc1cc(S(=O)(=O)Nc2cc3c(cc2NCc2ccccc2)n(C)c(=O)n3C)ccc1F | 4.1%[46.1 µM] | 18.2% | -20.6 | 19.2%[46.1 µM]
O=S(=O)(c1ccc(NC(=S)NCc2ccncc2)cc1)N1CCCCC1 | ? | 26.4% | -64.7* | 8.8%[46.1 µM]
Cc1ccc(NC(=O)CSc2nnc(COc3ccc(Cl)cc3)o2)c(C)c1 | 9.5%[46.1 µM] | -20.9% | -2.6 | -1.0%[46.1 µM]
Clc1ccc(-c2nc3ccc(Br)cn3c2Cc2ccsc2)cc1 | / | 30.9% | -14.1 | /
O=C(NCc1cccc(Cl)c1)c1ccc2c(Cl)c3c(nc2c1)CCCC3 | 1.6%[46.1 µM] | 5.6% | -78.2* | 2.1%[46.1 µM]
CCOc1ccc(S(=O)(=O)N(CC(=O)Nc2ccc(OC)c(Cl)c2)c2ccccc2)cc1 | 3.1%[46.1 µM] | 0.0% | -60.2* | -8.6%[46.1 µM]
CC[C@H]1OC(=O)C[C@@H](O)[C@H](C)[C@@H](O[C@@H]2O[C@H](C)[C@@H](O)[C@H](N(C)C)[C@H]2O)[C@@H](CCN2C[C@H](C)C[C@H](C)C2)C[C@@H](C)C(=O)/C=C/C(C)=C/[C@@H]1CO[C@@H]1O[C@H](C)[C@@H](O)[C@@H](OC)[C@H]1OC | / | -11.9% | / | /
Cc1ccc(S(=O)(=O)N(C)c2ccc(C(=O)Nc3cccc(C)n3)cc2)cc1 | ? | 25.1µM* | -76.6* | -13.9%
COc1ccc(CCNS(=O)(=O)c2ccc(N3CCCC3=O)cc2)cc1 | ? | -14.8% | -7.8 | ?
CN(C)CCCn1cnc2c(c1=N)C(c1ccccc1)c1ccc3ccccc3c1O2 (stereo not given) | / | ? | -98.5* | /
CC(NNC(=S)N1CCCCCC1)c1ccc2ccccc2n1 (stereo not given) | / | 56.9% | -93.5* | /
SMILES | MARV entry inh | FMDV inh | HCMV antiviral | Lassa entry inh
COc1ccc(-c2cc(=O)oc3c4c(ccc23)OCN(Cc2cccc(OC)c2)C4)cc1 | -23.3%[46.1 µM] | -18.5% | -24.3 | 6.4%[46.1 µM]
O=C(CCCN1C(=O)/C(=C/c2cccc(Br)c2)SC1=S)NCCCN1CCOCC1 | ? | -2.3% | -90.2* | -9.2%[46.1 µM]
Cc1ccc(-c2nc(-c3ccccn3)no2)cc1 | 1.12µM* | 2.82µM* | -90.6* | 0.316µM*
COc1ccc(/C=C/C2=CCN(Cc3ccc(OC)cc3)CC2)cc1 | 4.47µM* | -7.4% | ? | -16.0%[46.1 µM]
Cc1cccc(CS(=O)(=O)c2ncc(Cl)c(C(=O)Nc3nnc(C(C)C)s3)n2)c1 | ? | 8.91µM* | -99.9* | ?
Oc1cccc(Nc2cc3[nH]c(-c4ccccc4)cc3cn2)c1 | / | / | -86.6* | /
COc1ccc(/C=C2\CCCCC2=O)cc1 | -3.7%[46.1 µM] | 10.9% | 57.7 | ?
CC(=O)N1Cc2cc(C(=O)NCC(F)(F)F)nc(-c3cccc(-c4cccnc4)c3)c2[C@@H]1CCO | / | -14.5% | -81.2* | /
CCc1c(C)sc(NC(=O)c2cc(-c3cccc(Cl)c3)on2)c1C#N | -3.5%[46.1 µM] | -17.9% | -19.2 | -1.8%[46.1 µM]
CSCCC(NC(=O)c1ccccc1Br)C(=O)NCC1CCCCC1 (stereo not given) | 12.9%[46.1 µM] | 11.5% | -27.0 | -2.5%[46.1 µM]
CCC[C@H]1[C@@H](NS(=O)(=O)c2ccc([N+](=O)[O-])cc2[N+](=O)[O-])CC[C@@]23CCCN2C(=O)CCC[C@@H]13 | / | / | -20.6 | /
C[C@H](NCCc1ccc(O)cc1)[C@@H](O)c1ccc(O)cc1 | -4.4% | / | / | /
CCOC(=O)c1c(C)[nH]c(C(=O)OCC(=O)Nc2ccc(Cl)cn2)c1C | 0.8% | -19.0% | -10.3 | 6.1%
NS(=O)(=O)c1ccc(CCNC(=O)CN2CCN(c3cccc(Cl)c3)CC2)cc1 | ? | ? | -88.5* | -18.2%
COc1ccc(C(=O)Nc2cccc([N+](=O)[O-])c2)cc1Br | ? | -27.2% | 46.3 | ?
COC(=O)c1c(C)nc(C)c2c(=O)oc3c(c12)CCCC3 | 13.0% | / | / | /
Oc1cc(Nc2ccccc2)cc2cccnc12 | / | -23.8% | -82.4* | /
CCOC(=O)c1cc2c(=O)n3ccccc3nc2n(CCOC)c1=NC(=O)c1c(-c2ccccc2Cl)noc1C | 2.8%[46.1 µM] | -18.3% | 2.3 | ?
COc1ccc(NC(=O)CSc2nc3ccccc3c3nc4ccccc4n23)cc1 | ? | 6.9% | 20.7 | -18.1%
COc1ccccc1N1CCN(C(=O)c2ccc3nc(-c4ccco4)c(-c4ccco4)nc3c2)CC1 | 20.6µM* | ? | -7.8 | ?
CC(=O)c1cccc(NC(=O)c2ccc(N(Cc3ccccc3)S(C)(=O)=O)cc2)c1 | -23.1% | 31.6µM* | 5.5 | 0.5%
CC(C)(C)c1ccc(OCC(O)CN2CCc3ccccc3C2)cc1 (stereo not given) | / | -14.6% | -63.4* | /
CCc1ccc2c(O)c3c(cc2c1C(=O)OC)C(=O)c1c(O)ccc(O)c1C3=O | / | -19.7% | / | /
CN(C)CCOC1(Cc2ccc(F)cc2)CCC(C(C)(C)C)CC1 (stereo not given) | 11.2µM* | -28.5% | ? | ?
Cc1ccc(CNc2ncnc3sc(C(=O)N4CCC(N5CCCC(O)C5)CC4)c(C)c23)o1 (stereo not given) | / | -2.0% | / | /
SMILES | MARV entry inh | FMDV inh | HCMV antiviral | Lassa entry inh
N#CC1=C(N)Oc2c(ccc3cccnc23)C1c1cccnc1 (stereo not given) | ? | -20.6% | -99.4* | ?
COc1cccc(O)c1CN1CCC(C(=O)Nc2ccc(-c3cccc(C)c3)cc2)CC1 | ? | ? | -30.8 | ?
COCCn1c(=NC(=O)c2ccc(S(=O)(=O)N3CCc4ccccc4C3)cc2)sc2cc(S(N)(=O)=O)ccc21 | 13.7% | 5.9% | -19.4 | 3.5%
O=C(Cn1c(=O)n(-c2cccc(Cl)c2)c(=O)c2sc3ccccc3c21)N1CCCC1 | -2.5%[46.1 µM] | -5.8% | -81.0* | -18.5%[46.1 µM]
Cc1cccc(C(=O)OCC(=O)NC(=O)NC2CCCCC2)c1 | / | -20.5% | -3.8 | /
COc1ccc2c(c1)[C@@]1(OCCC=C[C@@H]1C)C(=O)N2Cc1ccc(F)cc1 | 27.7%[14.2 µM] | / | / | ?
O=c1[nH]c2ccc(NCc3ccc(-c4ccc(Br)cc4)o3)cc2[nH]1 | 7.4%[46.1 µM] | -21.1% | 5.7 | -3.3%[46.1 µM]
COc1ccccc1C(C[N+](=O)[O-])c1c(N)n(C)c(=O)n(C)c1=O (stereo not given) | / | 31.6µM* | -97.1* | /
